# Source: PubChem BioAssay (EPA / NIEHS)
# “And” between values parts separate entries of the source, which are not always exact repeats. Identical values can stand only once. Some compounds were tested as several samples or in several runs, with calls that do not always agree. The source made the active and inactive calls. How the source made its calls: active means hit-call score of the fitted dose curve at least 0.9, where 1 is the maximum; inactive means score below 0.9.
# Assay: CCTE_Shafer_MEA_acute_spike_number: CCTE's Neural Acute Assay for Total Number of Spikes, Shafer Lab (AID 2284008);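 on AC50: curve fitted for decrease in spike count so AC50 reflects inhibitors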
# In short: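 Total spike count from 40 min recordings before and during compound exposure (0.03-40 uM), given as per-well percent change. Cortical cultures from rat, DIV 13 or 15, 37 C; adaptive detection threshold 8x rms noise.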
Compound,outcome,AC50
N#CN,inactive,
ClC1C(Cl)C(Cl)C(Cl)C(Cl)C1Cl (centres undefined),,20 µM (active)
CC(C)OC(=O)Nc1cccc(Cl)c1,,10.2 µM (active)
Clc1ccccc1-c1nnc(-c2ccccc2Cl)nn1,inactive,
O=S(=O)(O)C(F)(F)C(F)(F)C(F)(F)C(F)(F)C(F)(F)C(F)(F)C(F)(F)C(F)(F)F,inactive,
CNC(=O)/C=C(\C)OP(=O)(OC)OC,inactive,
CC(C)N(C(=O)COc1nnc(C(F)(F)F)s1)c1ccc(F)cc1,,5.77 µM (active) and 2.11 µM (active)
O=C1c2ccccc2C(=O)N1SC(Cl)(Cl)Cl,inactive,
CC1(C)C(C=C(Cl)Cl)C1C(=O)OC(C#N)c1ccc(F)c(Oc2ccccc2)c1 (centres undefined),,407 nM (active) and 4.51 µM (active)
CNC(=O)CSP(=S)(OC)OC,inactive,
COP(=S)(OC)Oc1ccc(SC)c(C)c1,,7.7 µM (active)

# Assay: CCTE_Shafer_MEA_acute_firing_rate_mean: CCTE's Neural Acute Assay for Mean Firing Rate, Shafer Lab (AID 2284009);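 further: analyzed for loss of signal so actives lower firing rate relative to DMSO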
# In short: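 Percent change in well-mean firing rate was derived from extracellular spikes detected at 8x rms noise (300-5000 Hz band-pass) before and after a 40-min compound exposure. Cultures were primary rat cortical neurons, tested at 0.03-40 uM.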
Compound,outcome,AC50
N#CN,inactive,
ClC1C(Cl)C(Cl)C(Cl)C(Cl)C1Cl (centres undefined),,20 µM (active)
CC(C)OC(=O)Nc1cccc(Cl)c1,inactive,
Clc1ccccc1-c1nnc(-c2ccccc2Cl)nn1,inactive,
O=S(=O)(O)C(F)(F)C(F)(F)C(F)(F)C(F)(F)C(F)(F)C(F)(F)C(F)(F)C(F)(F)F,inactive,
CNC(=O)/C=C(\C)OP(=O)(OC)OC,inactive,
CC(C)N(C(=O)COc1nnc(C(F)(F)F)s1)c1ccc(F)cc1,inactive,5.77 µM (active)
O=C1c2ccccc2C(=O)N1SC(Cl)(Cl)Cl,inactive,
CC1(C)C(C=C(Cl)Cl)C1C(=O)OC(C#N)c1ccc(F)c(Oc2ccccc2)c1 (centres undefined),,450 nM (active) and 4.51 µM (active)
CNC(=O)CSP(=S)(OC)OC,inactive,
COP(=S)(OC)Oc1ccc(SC)c(C)c1,,7.7 µM (active)

# Assay: CCTE_Harrill_HTTr_Viability_MCF7: CCTE's 6-hour Cell Viability Assessment for the High-Throughput Transcriptomics (HTTr) Platform, in MCF-7 cells cultured in DMEM + 10% fetal bovine serum, Harrill Lab (AID 2284010)
# In short: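 MCF-7 cells in DMEM + 10% FBS, 384-well, exposed 6 h to an eight-point dilution series. Membrane integrity scored by high-content imaging of propidium iodide exclusion; bidirectional fit versus DMSO.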
row,Compound,outcome
1,N#CN,inactive
2,O=C(Nc1ccccc1)Nc1cnns1,inactive
3,CC(C)(C)C(O)C(Oc1ccc(Cl)cc1)n1cncn1 (centres undefined),inactive
4,ClC1C(Cl)C(Cl)C(Cl)C(Cl)C1Cl (centres undefined),inactive
5,CNC(=O)Oc1ccccc1OC(C)C,inactive
6,CC(C)OC(=O)Nc1cccc(Cl)c1,inactive
7,Clc1ccccc1-c1nnc(-c2ccccc2Cl)nn1,inactive
8,CN1CSC(=S)N(C)C1,inactive
9,O=S(=O)(O)C(F)(F)C(F)(F)C(F)(F)C(F)(F)C(F)(F)C(F)(F)C(F)(F)C(F)(F)F,inactive
10,O=C(NC(=O)c1c(F)cccc1F)Nc1ccc(OC(F)(F)C(F)OC(F)(F)F)c(Cl)c1 (centres undefined),inactive
11,CCc1ccc(C(=O)NN(C(=O)c2cc(C)cc(C)c2)C(C)(C)C)cc1,inactive
12,OCCOc1ccccc1,inactive
13,COP(=O)(OC)OC=C(Cl)Cl,inactive
14,CNC(=O)/C=C(\C)OP(=O)(OC)OC,inactive
15,CC(C)N(C(=O)COc1nnc(C(F)(F)F)s1)c1ccc(F)cc1,inactive
16,COc1nn(CSP(=S)(OC)OC)c(=O)s1,inactive
17,O=C1c2ccccc2C(=O)N1SC(Cl)(Cl)Cl,inactive
18,CC1(C)C(C=C(Cl)Cl)C1C(=O)OC(C#N)c1ccc(F)c(Oc2ccccc2)c1 (centres undefined),inactive
19,CCN(CC)C(=O)SCc1ccc(Cl)cc1,inactive
20,CNC(=O)CSP(=S)(OC)OC,inactive
21,O=C(O)C(F)(F)C(F)(F)C(F)(F)C(F)(F)C(F)(F)C(F)(F)C(F)(F)F,inactive
22,COP(=S)(OC)Oc1ccc(SC)c(C)c1,inactive
23,CNC(=O)Oc1cccc(N=CN(C)C)c1,inactive

# Assay: CCTE_Harrill_HTTr_Apoptosis_MCF7: CCTE's 6-hour Apoptosis Assessment for the High-Throughput Transcriptomics (HTTr) Platform, in MCF-7 cells cultured in DMEM + 10% fetal bovine serum, Harrill Lab (AID 2284011)
# In short: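 High-content imaging of CellEvent Caspase 3/7 Green signal follows a six-hour exposure, with eight concentrations per chemical. MCF-7 cells grown in DMEM plus 10% fetal bovine serum; activity fitted in both directions against DMSO.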
row,Compound,outcome
1,N#CN,inactive
2,O=C(Nc1ccccc1)Nc1cnns1,inactive
3,CC(C)(C)C(O)C(Oc1ccc(Cl)cc1)n1cncn1 (centres undefined),inactive
4,ClC1C(Cl)C(Cl)C(Cl)C(Cl)C1Cl (centres undefined),inactive
5,CNC(=O)Oc1ccccc1OC(C)C,inactive
6,CC(C)OC(=O)Nc1cccc(Cl)c1,inactive
7,Clc1ccccc1-c1nnc(-c2ccccc2Cl)nn1,inactive
8,CN1CSC(=S)N(C)C1,inactive
9,O=S(=O)(O)C(F)(F)C(F)(F)C(F)(F)C(F)(F)C(F)(F)C(F)(F)C(F)(F)C(F)(F)F,inactive
10,O=C(NC(=O)c1c(F)cccc1F)Nc1ccc(OC(F)(F)C(F)OC(F)(F)F)c(Cl)c1 (centres undefined),inactive
11,CCc1ccc(C(=O)NN(C(=O)c2cc(C)cc(C)c2)C(C)(C)C)cc1,inactive
12,OCCOc1ccccc1,inactive
13,COP(=O)(OC)OC=C(Cl)Cl,inactive
14,CNC(=O)/C=C(\C)OP(=O)(OC)OC,inactive
15,CC(C)N(C(=O)COc1nnc(C(F)(F)F)s1)c1ccc(F)cc1,inactive
16,COc1nn(CSP(=S)(OC)OC)c(=O)s1,inactive
17,O=C1c2ccccc2C(=O)N1SC(Cl)(Cl)Cl,inactive
18,CC1(C)C(C=C(Cl)Cl)C1C(=O)OC(C#N)c1ccc(F)c(Oc2ccccc2)c1 (centres undefined),inactive
19,CCN(CC)C(=O)SCc1ccc(Cl)cc1,inactive
20,CNC(=O)CSP(=S)(OC)OC,inactive
21,O=C(O)C(F)(F)C(F)(F)C(F)(F)C(F)(F)C(F)(F)C(F)(F)C(F)(F)F,inactive
22,COP(=S)(OC)Oc1ccc(SC)c(C)c1,inactive
23,CNC(=O)Oc1cccc(N=CN(C)C)c1,inactive
